# Experimental data as given in publication PMC4336329 (PLoS ONE, 2015).
# The campaign covered roughly 310,000 compounds. About 14,000 (4.5%) showed an effect of 50% or more. The effect is printed as a negative number. For the sample, strong results were picked, then their nearest neighbours and some compounds at random.
# Molecular target: human ether-à-go-go-related gene (hERG) potassium channel (human, UniProt Q12809)
# Assay: primary screen, population patch clamp on CHO cells stably expressing hERG; higher = less effect of the substance
# 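Note: peak tail current of the secondary pulse compared with the same well before compound.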
# Chain of human ether-à-go-go-related gene (hERG) potassium channel (Q12809 whole entry, looked up): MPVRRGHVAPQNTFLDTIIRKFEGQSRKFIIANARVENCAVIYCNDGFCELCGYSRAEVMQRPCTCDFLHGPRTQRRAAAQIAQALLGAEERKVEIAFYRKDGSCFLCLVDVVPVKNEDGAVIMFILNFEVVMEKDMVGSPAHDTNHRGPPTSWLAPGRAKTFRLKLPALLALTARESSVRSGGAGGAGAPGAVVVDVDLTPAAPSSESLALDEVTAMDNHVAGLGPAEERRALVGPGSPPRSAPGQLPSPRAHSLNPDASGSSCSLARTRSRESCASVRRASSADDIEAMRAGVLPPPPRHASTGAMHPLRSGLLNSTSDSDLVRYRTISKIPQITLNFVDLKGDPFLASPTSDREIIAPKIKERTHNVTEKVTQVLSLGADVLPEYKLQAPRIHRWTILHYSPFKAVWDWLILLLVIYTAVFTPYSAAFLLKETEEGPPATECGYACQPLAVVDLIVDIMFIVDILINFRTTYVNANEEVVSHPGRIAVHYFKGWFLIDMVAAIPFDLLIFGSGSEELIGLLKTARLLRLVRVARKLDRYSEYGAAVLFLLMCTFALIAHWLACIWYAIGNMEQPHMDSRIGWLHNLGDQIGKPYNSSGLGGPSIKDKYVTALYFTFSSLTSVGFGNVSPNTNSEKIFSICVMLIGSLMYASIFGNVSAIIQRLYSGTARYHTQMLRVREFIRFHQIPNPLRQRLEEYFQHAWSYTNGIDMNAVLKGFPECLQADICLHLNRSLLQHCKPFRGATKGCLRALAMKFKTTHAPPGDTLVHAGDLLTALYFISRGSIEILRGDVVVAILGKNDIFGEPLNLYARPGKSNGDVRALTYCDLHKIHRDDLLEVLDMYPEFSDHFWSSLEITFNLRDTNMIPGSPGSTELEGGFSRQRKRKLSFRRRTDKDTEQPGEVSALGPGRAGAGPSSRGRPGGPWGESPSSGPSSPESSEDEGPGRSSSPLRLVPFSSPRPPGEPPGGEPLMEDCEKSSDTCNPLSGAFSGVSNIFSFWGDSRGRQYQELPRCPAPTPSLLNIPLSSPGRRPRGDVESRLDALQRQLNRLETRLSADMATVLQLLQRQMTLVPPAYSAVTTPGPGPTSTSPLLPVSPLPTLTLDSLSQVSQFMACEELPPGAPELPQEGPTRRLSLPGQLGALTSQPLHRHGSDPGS
row,SMILES,"hERG current change (%, negative = inhibition) at 10uM [%]"
1,COc1ccc(Cl)cc1C(=O)N1CCC2(CC1)CC(=O)c1ccccc1O2,-80.5
2,CCOC(=O)N(Cc1ccccc1)Cc1ccc(C(=O)N[C@@H](Cc2ccccc2)C(=O)O)cc1,13.8
3,Cc1nn(-c2cc(N3CCOCC3)ccc2[N+](=O)[O-])c(=O)c2ccccc12,-4.66
4,Cc1ccc(S(=O)(=O)c2c(N)n(CCCN(C)C)c3nc4ccccc4nc23)cc1,-59
5,CN(C)C(=S)Nc1ccc([N+](=O)[O-])cc1,-0.053
6,Cn1c(=O)c2c(ncn2CC(=O)N2CCN(c3ccc(F)cc3)CC2)n(C)c1=O,-23.4
7,CCN(CC)S(=O)(=O)c1cccc(-c2n[nH]c(=S)n2C)c1,-51.8
8,CCOC(=O)C1CCCN(C(=O)Cn2cccc2C(=O)c2ccccc2)C1 (centres unmarked),-11.5
9,O=C(Cc1cscn1)c1ccc(O)cc1O,-9.71
10,Cc1ccccc1OC(C)C(=O)NCCC1=CCCCC1 (centres unmarked),-1.85
11,O=S(=O)(c1cccs1)N1CCN(c2ccc(F)cc2)CC1,-43.1
12,CCN1C(=O)/C(=C/c2cc(C)n(C)c2C)SC1=Nc1ccc(OC)cc1,9.24
13,CC(C)COc1ccc(C(=O)Nc2ccc(N3CCOCC3)cc2N2CCOCC2)cc1,1.07
14,COc1ccc(OC)c(S(=O)(=O)N2CCC(C(=O)NCc3ccncc3)CC2)c1,16.4
15,CCn1c(-c2cc(-c3ccc(C)cc3)nc3ccccc23)n[nH]c1=S,11.4
16,COc1ccc(OCC(O)CN2CCCCC2)cc1.Cl (centres unmarked),8.1
17,O=C(/C=C/c1ccc2ccccc2n1)N1CCN(S(=O)(=O)c2ccccc2F)CC1,-15.9
18,CCOc1ccc(N(CC(=O)NCc2ccc(C)cc2)S(=O)(=O)c2c(C)[nH]c(=O)[nH]c2=O)cc1,6.73
19,Cn1c(C(=O)NCCCN2CCN(c3ccccc3F)CC2)cc2c(=O)n(C)c3ccccc3c21,-11.7
20,Cc1nc2ccc(N)cc2c(=O)n1Cc1ccc(Cl)cc1,-11.4
21,C=CCN1CCN(C(=O)c2cc3c(s2)CCCC3)CC1,-19.3
22,CCOC(=O)c1ccc(NC(=O)CN(C)S(=O)(=O)c2ccc(OC)cc2)cc1,6.82
23,Cc1cc(NC(=O)CSc2nc3sc4c(c3c(=O)n2C)CCCC4)no1,7.47

row,SMILES,"hERG current change (%, negative = inhibition) at 10uM [%]"
1,C/C=C(\C)C(=O)NCCN1C2=NC[C@H](C)N2C[C@@H]1Cc1ccc(OC)cc1,-4.7
2,O=C(COc1ccc(Cl)cc1)N1CCN(C(=O)c2cccc(F)c2)CC1,-58.5
3,CC(=O)n1nc2nc(C)cc(C)c2c1N,13.9
4,COc1ccccc1Nc1nc(N)nc(CN2CCC(Cc3ccccc3)CC2)n1,-84.5
5,COc1ccc(N2CC(NC(=O)c3cccc4ccccc34)CC2=O)cc1OC (centres unmarked),-2.85
6,N/C(=N\OC(=O)c1ccc(Cl)c(Cl)c1)c1ccccn1,3.76
7,CCC1=Nc2ccc(Br)cc2C(c2ccccc2)N1CC(=O)OC (centres unmarked),-59.1
8,O=C(NCC(c1ccco1)N1CCc2ccccc2C1)C(=O)Nc1cc(F)ccc1F (centres unmarked),-52.3
9,COC(=O)N/N=C\c1cc(Br)ccc1OCc1ccccc1,-6.55
10,CCn1nnnc1-c1ccc(OC)c(S(=O)(=O)Nc2ccc(C)c(C)c2)c1,-2.9
11,CCN(CC)CCn1c(SCC(=O)Nc2ccc3c(c2)CCC3)nc2ccccc2c1=O,-83
12,O=C1CCCC(=O)C1=C1SCCCS1,-5.96
13,O=C(Cn1ccc([N+](=O)[O-])n1)N1CCc2ccccc21,-2.32
14,Cc1csc2c(N3CCN(C(=O)Nc4ccccc4)CC3)ncnc12,-25.4
15,CCOCCCn1c(=O)c(NC(=O)c2ccc(OCC)cc2)c2n(c1=S)CCCCC2,-27.8
16,CC(Oc1ccc(-c2ccccc2)c(F)c1)c1ccn(S(=O)(=O)c2ccc(Br)cc2)n1 (centres unmarked),7.43
17,COc1cccc(NC(=S)NNC(=O)c2ccccc2OC(F)F)c1,12.3
18,CCC(C)n1c(SCC(=O)Nc2cc(C(C)(C)C)nn2-c2ccccc2)nc2ccccc2c1=O (centres unmarked),3.57
19,COc1ccc(CCC(=O)N2CCN(S(=O)(=O)c3ccc(OC)cc3)CC2)cc1,-8.45
20,Cc1ccc(N2CC(NC(=O)C(=O)c3c(C)[nH]c4ccccc34)CC2=O)cc1C (centres unmarked),-10.1
21,COc1ccc(-c2noc(N3CCCC(C(=O)Nc4ccccc4F)C3)n2)cc1 (centres unmarked),15.5
22,Cn1c(SCC(=O)NNC(=O)c2ccc(Br)cc2)nnc1-c1cccnc1,25.6
23,Cc1c(Cl)cccc1NC(=O)CNC(=O)c1ccc(F)cc1,27.4

row,SMILES,"hERG current change (%, negative = inhibition) at 10uM [%]"
1,O=C(NCC(c1ccco1)N1CCc2ccccc2C1)c1ccc([N+](=O)[O-])cc1 (centres unmarked),-58.1
2,Cl.FC(F)(F)c1ccc(CN2CCNCC2)cc1,0.155
3,COc1ccc(NC(=O)N(CCO)Cc2cc3c(C)cc(C)cc3[nH]c2=O)cc1,-15.3
4,Cc1cnc(NC2=NCCC2)s1,5.05
5,Cc1nc2ccccc2c(=O)n1CCN1CCOCC1,4.18
6,COc1cccc(-c2nn(Cc3ccccc3)cc2CO)c1,8.47
7,O=C(CN1C(=O)CNC1=O)Nc1cccc(C(F)(F)F)c1,8.56
8,N=c1c(S(=O)(=O)c2ccc(Br)cc2)cc2c(=O)n3ccccc3nc2n1Cc1ccco1,7.31
9,O=c1c2[nH]c3ccc(Br)cc3c2ncn1Cc1ccncc1,-4.79
10,CCN(CC)S(=O)(=O)N1CCC(C(=O)NC2CCCc3ccccc32)CC1 (centres unmarked),-8
11,CC1=C(C(=O)Nc2ccccc2)C(c2ccc(O)cc2)N2C(=O)CSC2=N1 (centres unmarked),3.47
12,CC1CCCN(C(=O)CN2CCC(c3nc4ccc(Cl)cc4[nH]3)CC2)C1 (centres unmarked),-67.8
13,O=C(O)C1=CC[C@@H](c2ccc(Cl)cc2)N(S(=O)(=O)c2ccc(Cl)cc2)[C@H]1c1cccc(Cl)c1,25.9
14,O=S(=O)(NCC(c1cccnc1)N1CCN(Cc2ccccc2)CC1)c1ccc(F)cc1 (centres unmarked),-65
15,Cc1ccccc1NC(=S)N(Cc1cccnc1)Cc1ccccc1Cl,-11.6
16,Br.N=c1n(CCN2CCOCC2)c2ccccc2n1Cc1ccccc1Br,-72.9
17,N=c1c(C(=O)NCc2ccco2)cc2c(=O)n3ccccc3nc2n1CCc1ccccc1,-76.7
18,CC(=O)Nc1cccc(OCC(=O)NS(=O)(=O)c2ccc(C)cc2)c1,1.18
19,Cc1ccc(-n2nnc3ccccc3c2=O)cc1C,-2.63
20,COc1ccc(C(=O)c2coc3ccc(O)cc23)cc1,7.61
21,c1ccc(Cn2c(-c3ccco3)nc3nc4ccccc4nc32)cc1,6.13
22,O=S(=O)(Nc1ccc(Br)cc1)c1cccc(NC(=S)NCCN2CCOCC2)c1,3.16
23,CC1CN(CCOc2ccccc2-c2ccccc2)CC(C)O1.O=C(O)C(=O)O (centres unmarked),-9.99

row,SMILES,"hERG current change (%, negative = inhibition) at 10uM [%]"
1,COC(=O)c1coc(-c2ccc(C)cc2)c1C(=O)OC,1.6
2,O=C(NCCC1=CCCCC1)C1CCCN(S(=O)(=O)c2ccc(F)cc2)C1 (centres unmarked),19.6
3,CC(C)Cn1c(N)c(C(=O)COC(=O)c2cc(C(F)(F)F)nc3c(C(F)(F)F)cccc23)c(=O)n(C)c1=O,7.27
4,Cn1cc(C(=O)N2CCN(c3cccc(Cl)c3)CC2)c(=O)c2cc(S(=O)(=O)N3CCOCC3)ccc21,-17.6
5,O=C(CN1CCN(Cc2ccc3c(c2)OCO3)CC1)c1c[nH]c2ccccc12,-63.5
6,Cc1ccc(S(=O)(=O)N2CCOCC2)cc1C(=O)NCc1ccccn1,-0.76
7,CCOC(=O)CCc1c(C)nc(SCc2ccc(C(=O)O)cc2)c(C#N)c1C,-11.7
8,N#Cc1ccc(N2CCOCC2)c([N+](=O)[O-])c1,-21.7
9,CC(C)(C)n1nnnc1C(c1ccc(Cl)cc1)N(Cc1cccnc1)Cc1ccco1 (centres unmarked),-14.7
10,Cc1ccc(S(=O)(=O)NC2OC(=O)C(Cl)=C2Cl)cc1 (centres unmarked),-3.55
11,Cc1cc2nc(-c3cccc(NC(=O)c4ccc(Br)o4)c3C)oc2cc1C,5.67
12,COc1cccc(S(=O)(=O)N2CCN(c3ccccc3F)CC2)c1,-6.35
13,Cc1cc(C)c2nc3nc(C)cc(C)c3c(N)c2c1,-65.5
14,CSc1nc(C)c2c(n1)N(c1ccc(F)cc1)CC2,19.8
15,O=C(c1cc(-c2ccc(Cl)cc2)nc2ccccc12)N1CCOCC1,-68.8
16,Cl.c1ccc2c(c1)oc1c(Nc3ccc(CN4CCOCC4)cc3)ncnc12,-62
17,Cc1nc(NC(=O)/C=C/c2ccccc2)sc1C(=O)Nc1ccccc1Cl,13.3
18,O=C(O/N=C1\CCCc2ccccc21)C1CC1,14.4
19,CN(C)CCOC(=O)C12CC3(C)CC(C)(CC(C)(C3)C1)C2.Cl,-7.13
20,O=C(c1ccc(COc2ccccc2Cl)o1)N1N=C(C(F)F)CC1(O)C(F)F (centres unmarked),17.1
